# According to publication PMC7862700, “An all-to-all approach to the identification of sequence-specific readers for epigenetic DNA modifications on cytosine”:
# Legend:
# Assay in all cases: DAPPL (digital affinity profiling via proximity ligation, sequencing); 10 mM Tris-HCl pH 7.5, 50 mM NaCl, 1 mM DTT, 4% glycerol, room temperature, 30 min; GST-TFs on glutathione beads, 16-mer random dsDNA library, 0.1% formaldehyde crosslink after washing; high values mean tight binding
# Conditions in all cases: protein: recombinant; tags: N-terminal GST; dsDNA, one strand shown
# [1] = target: T1, ERF (Homo sapiens, UniProt P50548 1-548)
# T1 sequence: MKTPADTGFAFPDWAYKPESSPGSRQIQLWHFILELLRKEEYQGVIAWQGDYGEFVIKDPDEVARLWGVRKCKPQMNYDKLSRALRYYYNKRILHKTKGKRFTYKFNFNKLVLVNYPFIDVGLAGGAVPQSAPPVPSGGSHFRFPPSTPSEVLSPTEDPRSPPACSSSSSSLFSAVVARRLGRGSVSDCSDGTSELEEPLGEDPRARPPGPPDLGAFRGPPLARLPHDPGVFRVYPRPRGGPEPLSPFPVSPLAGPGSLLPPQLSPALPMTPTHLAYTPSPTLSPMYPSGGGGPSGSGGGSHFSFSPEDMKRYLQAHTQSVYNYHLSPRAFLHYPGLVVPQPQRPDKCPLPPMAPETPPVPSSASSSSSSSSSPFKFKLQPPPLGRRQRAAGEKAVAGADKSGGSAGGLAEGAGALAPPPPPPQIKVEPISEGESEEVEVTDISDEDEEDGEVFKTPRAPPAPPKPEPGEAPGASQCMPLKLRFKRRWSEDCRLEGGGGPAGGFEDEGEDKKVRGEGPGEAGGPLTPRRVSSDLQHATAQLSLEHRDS
# How it was run: (§1)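 GST fusions of human transcription factors were expressed in yeast and captured with glutathione beads. Once given DNA barcodes and pooled alongside a tag-only sample, they were incubated for 30 min at room temperature with 200 nmole of a random double-stranded 16-mer DNA library in Tris/NaCl/DTT/glycerol buffer, then washed, crosslinked (0.1% formaldehyde), proximity-ligated, PCR-amplified and sequenced on an Illumina NextSeq500. The binding signal of each hexamer is its read frequency for a factor divided by its frequency for the tag-only sample.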
# [2] = target: T2, ETV3L (Homo sapiens, UniProt Q6ZN32 1-361)
# T2 sequence: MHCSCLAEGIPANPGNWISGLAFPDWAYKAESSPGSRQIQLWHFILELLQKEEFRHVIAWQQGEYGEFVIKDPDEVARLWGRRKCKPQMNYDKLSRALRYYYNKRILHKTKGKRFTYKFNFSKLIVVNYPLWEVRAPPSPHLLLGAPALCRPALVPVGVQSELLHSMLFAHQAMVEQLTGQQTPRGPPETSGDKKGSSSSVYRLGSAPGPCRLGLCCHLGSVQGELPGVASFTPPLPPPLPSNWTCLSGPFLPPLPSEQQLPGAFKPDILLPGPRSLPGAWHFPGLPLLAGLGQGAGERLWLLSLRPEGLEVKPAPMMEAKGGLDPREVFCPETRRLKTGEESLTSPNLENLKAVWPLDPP
# How it was run: as §1
# [3] = target: T3, SPDEF (Homo sapiens, UniProt O95238 1-335)
# T3 sequence: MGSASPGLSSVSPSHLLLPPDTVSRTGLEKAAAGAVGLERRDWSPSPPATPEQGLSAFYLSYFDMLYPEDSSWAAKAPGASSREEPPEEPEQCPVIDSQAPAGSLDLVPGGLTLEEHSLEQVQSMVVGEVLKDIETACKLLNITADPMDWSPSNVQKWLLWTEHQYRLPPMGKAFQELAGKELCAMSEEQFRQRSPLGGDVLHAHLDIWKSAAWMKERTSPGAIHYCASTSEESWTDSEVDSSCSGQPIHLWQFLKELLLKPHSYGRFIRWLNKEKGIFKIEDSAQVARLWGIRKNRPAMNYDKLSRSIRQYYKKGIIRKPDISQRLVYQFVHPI
# How it was run: as §1
# [4] = target: T4, ETV7 (Homo sapiens, UniProt Q9Y603 1-341)
# T4 sequence: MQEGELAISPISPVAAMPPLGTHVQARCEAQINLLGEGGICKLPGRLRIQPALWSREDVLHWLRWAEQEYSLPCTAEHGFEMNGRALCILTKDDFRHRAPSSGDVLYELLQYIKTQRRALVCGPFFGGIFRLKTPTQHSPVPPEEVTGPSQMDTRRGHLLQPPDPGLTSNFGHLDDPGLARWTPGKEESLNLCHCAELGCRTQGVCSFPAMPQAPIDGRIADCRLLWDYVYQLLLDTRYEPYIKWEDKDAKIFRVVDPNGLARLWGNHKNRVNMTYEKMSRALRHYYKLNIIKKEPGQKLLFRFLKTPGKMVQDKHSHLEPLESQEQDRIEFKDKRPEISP
# How it was run: as §1
# [5] = target: T5, ETV3 (Homo sapiens, UniProt P41162-2 1-143)
# T5 sequence: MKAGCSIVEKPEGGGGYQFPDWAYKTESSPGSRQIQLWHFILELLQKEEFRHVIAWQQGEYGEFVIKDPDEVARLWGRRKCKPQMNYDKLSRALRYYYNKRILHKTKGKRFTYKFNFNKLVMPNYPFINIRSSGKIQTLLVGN
# How it was run: as §1
# [6] = target: ETV6 (Homo sapiens, UniProt P41212 1-452)
# How it was run: as §1
# [7] = target: T6, ETS2 (Homo sapiens, UniProt P15036 1-469)
# T6 sequence: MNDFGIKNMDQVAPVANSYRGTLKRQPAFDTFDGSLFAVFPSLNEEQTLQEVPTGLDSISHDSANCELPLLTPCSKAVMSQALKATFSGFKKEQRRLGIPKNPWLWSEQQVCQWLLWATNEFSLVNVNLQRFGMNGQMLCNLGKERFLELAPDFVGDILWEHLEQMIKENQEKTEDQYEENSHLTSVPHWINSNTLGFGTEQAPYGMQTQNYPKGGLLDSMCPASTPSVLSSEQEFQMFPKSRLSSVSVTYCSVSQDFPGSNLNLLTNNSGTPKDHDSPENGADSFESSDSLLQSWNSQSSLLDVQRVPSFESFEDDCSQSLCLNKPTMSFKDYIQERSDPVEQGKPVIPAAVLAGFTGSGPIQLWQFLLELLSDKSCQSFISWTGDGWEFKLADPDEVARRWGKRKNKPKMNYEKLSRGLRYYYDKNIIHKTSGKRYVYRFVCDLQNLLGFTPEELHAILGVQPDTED
# How it was run: as §1
# [8] = target: T7, ELF5 (Homo sapiens, UniProt Q9UKW6-2 1-255)
# T7 sequence: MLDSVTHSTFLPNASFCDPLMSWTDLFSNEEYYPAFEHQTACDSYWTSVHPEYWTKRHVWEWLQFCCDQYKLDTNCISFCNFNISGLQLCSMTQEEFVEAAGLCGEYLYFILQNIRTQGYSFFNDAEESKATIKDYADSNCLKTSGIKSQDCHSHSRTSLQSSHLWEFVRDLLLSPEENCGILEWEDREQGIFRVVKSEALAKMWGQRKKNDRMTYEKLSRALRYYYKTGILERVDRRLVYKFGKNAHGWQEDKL
# How it was run: as §1
# Chain of ETV6 (P41212 whole entry): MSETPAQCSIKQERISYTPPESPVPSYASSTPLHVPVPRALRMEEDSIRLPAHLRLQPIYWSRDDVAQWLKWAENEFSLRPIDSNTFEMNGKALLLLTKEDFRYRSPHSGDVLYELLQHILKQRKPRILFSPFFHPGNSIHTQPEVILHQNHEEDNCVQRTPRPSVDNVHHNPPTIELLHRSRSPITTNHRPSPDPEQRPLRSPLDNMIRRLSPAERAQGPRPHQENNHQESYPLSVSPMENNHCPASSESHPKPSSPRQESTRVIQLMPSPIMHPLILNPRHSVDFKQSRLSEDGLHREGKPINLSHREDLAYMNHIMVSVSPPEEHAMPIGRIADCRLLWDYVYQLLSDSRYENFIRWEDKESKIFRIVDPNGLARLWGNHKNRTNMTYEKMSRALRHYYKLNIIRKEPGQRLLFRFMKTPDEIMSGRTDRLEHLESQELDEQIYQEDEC
Sequence,binding signal [1],binding signal [2],binding signal [3],binding signal [4],binding signal [5],binding signal [6],binding signal [7],binding signal [8]
TTGGCT,"1.18 fold enrichment (6-mer frequency, TF over GST control)","1.13 fold enrichment (6-mer frequency, TF over GST control)","1.11 fold enrichment (6-mer frequency, TF over GST control)","1.07 fold enrichment (6-mer frequency, TF over GST control)","1.06 fold enrichment (6-mer frequency, TF over GST control)","1.13 fold enrichment (6-mer frequency, TF over GST control)",–,–
GAAAAA,"1.08 fold enrichment (6-mer frequency, TF over GST control)","1.16 fold enrichment (6-mer frequency, TF over GST control)",–,"1.16 fold enrichment (6-mer frequency, TF over GST control)","1.09 fold enrichment (6-mer frequency, TF over GST control)","1.17 fold enrichment (6-mer frequency, TF over GST control)","1.2 fold enrichment (6-mer frequency, TF over GST control)","1.22 fold enrichment (6-mer frequency, TF over GST control)"
CTACAG,"1.01 fold enrichment (6-mer frequency, TF over GST control)","1.13 fold enrichment (6-mer frequency, TF over GST control)","1.09 fold enrichment (6-mer frequency, TF over GST control)",–,–,"1.03 fold enrichment (6-mer frequency, TF over GST control)",–,"1.08 fold enrichment (6-mer frequency, TF over GST control)"
TTATCA,"1.14 fold enrichment (6-mer frequency, TF over GST control)","1.15 fold enrichment (6-mer frequency, TF over GST control)",–,"1.03 fold enrichment (6-mer frequency, TF over GST control)","1.09 fold enrichment (6-mer frequency, TF over GST control)","1 fold enrichment (6-mer frequency, TF over GST control)","1.04 fold enrichment (6-mer frequency, TF over GST control)","1.07 fold enrichment (6-mer frequency, TF over GST control)"
AGCTGC,"1.17 fold enrichment (6-mer frequency, TF over GST control)","1.07 fold enrichment (6-mer frequency, TF over GST control)",–,"1.16 fold enrichment (6-mer frequency, TF over GST control)","1.16 fold enrichment (6-mer frequency, TF over GST control)","1.11 fold enrichment (6-mer frequency, TF over GST control)","1.17 fold enrichment (6-mer frequency, TF over GST control)","1.06 fold enrichment (6-mer frequency, TF over GST control)"
TTCGGC,"1.13 fold enrichment (6-mer frequency, TF over GST control)","1.05 fold enrichment (6-mer frequency, TF over GST control)",–,"1.19 fold enrichment (6-mer frequency, TF over GST control)","1.13 fold enrichment (6-mer frequency, TF over GST control)",–,–,"1.01 fold enrichment (6-mer frequency, TF over GST control)"
GCACTG,"1.04 fold enrichment (6-mer frequency, TF over GST control)","1.07 fold enrichment (6-mer frequency, TF over GST control)",–,"1.11 fold enrichment (6-mer frequency, TF over GST control)","1.12 fold enrichment (6-mer frequency, TF over GST control)","1.09 fold enrichment (6-mer frequency, TF over GST control)","1.07 fold enrichment (6-mer frequency, TF over GST control)",–
TCCCAG,"1.05 fold enrichment (6-mer frequency, TF over GST control)","1.08 fold enrichment (6-mer frequency, TF over GST control)","1.07 fold enrichment (6-mer frequency, TF over GST control)","1.16 fold enrichment (6-mer frequency, TF over GST control)","1.07 fold enrichment (6-mer frequency, TF over GST control)",–,–,"1.12 fold enrichment (6-mer frequency, TF over GST control)"
AGTTCT,"1.14 fold enrichment (6-mer frequency, TF over GST control)","1.12 fold enrichment (6-mer frequency, TF over GST control)",–,"1.11 fold enrichment (6-mer frequency, TF over GST control)","1.18 fold enrichment (6-mer frequency, TF over GST control)","1.13 fold enrichment (6-mer frequency, TF over GST control)","1.17 fold enrichment (6-mer frequency, TF over GST control)","1.15 fold enrichment (6-mer frequency, TF over GST control)"
AACCCA,"1.1 fold enrichment (6-mer frequency, TF over GST control)","1.06 fold enrichment (6-mer frequency, TF over GST control)",–,"1.14 fold enrichment (6-mer frequency, TF over GST control)",–,"1.09 fold enrichment (6-mer frequency, TF over GST control)","1.04 fold enrichment (6-mer frequency, TF over GST control)","1.05 fold enrichment (6-mer frequency, TF over GST control)"
ATCGTT,"1.01 fold enrichment (6-mer frequency, TF over GST control)","1.11 fold enrichment (6-mer frequency, TF over GST control)",–,–,"1 fold enrichment (6-mer frequency, TF over GST control)","1.06 fold enrichment (6-mer frequency, TF over GST control)","1.06 fold enrichment (6-mer frequency, TF over GST control)",–
ATCATT,"1.13 fold enrichment (6-mer frequency, TF over GST control)","1.07 fold enrichment (6-mer frequency, TF over GST control)",–,"1.01 fold enrichment (6-mer frequency, TF over GST control)",–,"1.06 fold enrichment (6-mer frequency, TF over GST control)","1.01 fold enrichment (6-mer frequency, TF over GST control)",–
AGCCTA,"1.12 fold enrichment (6-mer frequency, TF over GST control)","1.09 fold enrichment (6-mer frequency, TF over GST control)",–,"1.13 fold enrichment (6-mer frequency, TF over GST control)","1.1 fold enrichment (6-mer frequency, TF over GST control)",–,"1.04 fold enrichment (6-mer frequency, TF over GST control)",–
AGCCCC,"1.03 fold enrichment (6-mer frequency, TF over GST control)","1.07 fold enrichment (6-mer frequency, TF over GST control)",–,–,"1.11 fold enrichment (6-mer frequency, TF over GST control)","1.12 fold enrichment (6-mer frequency, TF over GST control)","1.09 fold enrichment (6-mer frequency, TF over GST control)","1.01 fold enrichment (6-mer frequency, TF over GST control)"
AAGACT,"1.16 fold enrichment (6-mer frequency, TF over GST control)","1.04 fold enrichment (6-mer frequency, TF over GST control)",–,"1.08 fold enrichment (6-mer frequency, TF over GST control)","1.12 fold enrichment (6-mer frequency, TF over GST control)","1.13 fold enrichment (6-mer frequency, TF over GST control)","1.07 fold enrichment (6-mer frequency, TF over GST control)","1.15 fold enrichment (6-mer frequency, TF over GST control)"
CATGGG,"1.01 fold enrichment (6-mer frequency, TF over GST control)","1.14 fold enrichment (6-mer frequency, TF over GST control)",–,"1.03 fold enrichment (6-mer frequency, TF over GST control)",–,"1.01 fold enrichment (6-mer frequency, TF over GST control)",–,"1.04 fold enrichment (6-mer frequency, TF over GST control)"
